The text below walks through data of publication PMC7862700, “An all-to-all approach to the identification of sequence-specific readers for epigenetic DNA modifications on cytosine”.

Common to all, as to test: DAPPL (digital affinity profiling via proximity ligation, sequencing); 10 mM Tris-HCl pH 7.5, 50 mM NaCl, 1 mM DTT, 4% glycerol, room temperature, 30 min; GST-TFs on glutathione beads, 16-mer random dsDNA library, 0.1% formaldehyde crosslink after washing; high values mean tight binding
Test [1] addresses T1, FEV (Homo sapiens, UniProt Q99581 1-238).
T1 sequence: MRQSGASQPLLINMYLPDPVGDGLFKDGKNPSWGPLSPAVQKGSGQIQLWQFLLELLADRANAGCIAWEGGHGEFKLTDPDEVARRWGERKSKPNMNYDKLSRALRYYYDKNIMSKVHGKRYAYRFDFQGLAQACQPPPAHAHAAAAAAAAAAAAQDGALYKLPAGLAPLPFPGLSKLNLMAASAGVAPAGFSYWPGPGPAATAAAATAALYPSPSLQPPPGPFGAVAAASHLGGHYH
Particulars: protein: recombinant; tags: N-terminal GST; dsDNA, one strand shown. An outline of the steps:
(§1)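 Human transcription factors were made in yeast as GST fusions, captured on glutathione beads and barcoded with DNA. With a tag-only sample included, the pool was incubated with 200 nmole of a random double-stranded 16-mer DNA library in Tris/NaCl/DTT/glycerol buffer at room temperature for 30 min, then crosslinked with 0.1% formaldehyde after washing, ligated by proximity, amplified and sequenced. For binding signal, each hexamer's read frequency for a factor is divided by its frequency for the tag-only sample.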

Test [2] has as its target ETV5 (Homo sapiens, UniProt P41161 1-510). The following applies: protein: recombinant; tags: N-terminal GST; dsDNA, one strand shown. An outline of the steps: as §1
Test [3] has as its target HSF1 (Homo sapiens, UniProt Q00613 1-529). The following applies: protein: recombinant; tags: N-terminal GST; chain copies: 3; dsDNA, one strand shown. An outline of the steps:
as §1

Test [4] has as its target T2, SPIC (Homo sapiens, UniProt Q8N5J4 1-248).
T2 sequence: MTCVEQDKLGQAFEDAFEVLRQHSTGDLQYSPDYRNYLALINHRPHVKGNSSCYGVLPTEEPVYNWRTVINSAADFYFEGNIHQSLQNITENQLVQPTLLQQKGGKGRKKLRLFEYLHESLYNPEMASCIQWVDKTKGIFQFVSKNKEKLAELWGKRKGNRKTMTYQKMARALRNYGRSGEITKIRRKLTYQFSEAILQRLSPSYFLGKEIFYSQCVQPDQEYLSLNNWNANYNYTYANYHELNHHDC
Particulars: protein: recombinant; tags: N-terminal GST; dsDNA, one strand shown. An outline of the steps: as §1

The target of test [5] is ELF4 (Homo sapiens, UniProt Q99607 1-663). The following applies: protein: recombinant; tags: N-terminal GST; dsDNA, one strand shown. An outline of the steps:
as §1

For test [6], the target named is T3, ELK4 (Homo sapiens, UniProt P28324-2 1-405).
T3 sequence: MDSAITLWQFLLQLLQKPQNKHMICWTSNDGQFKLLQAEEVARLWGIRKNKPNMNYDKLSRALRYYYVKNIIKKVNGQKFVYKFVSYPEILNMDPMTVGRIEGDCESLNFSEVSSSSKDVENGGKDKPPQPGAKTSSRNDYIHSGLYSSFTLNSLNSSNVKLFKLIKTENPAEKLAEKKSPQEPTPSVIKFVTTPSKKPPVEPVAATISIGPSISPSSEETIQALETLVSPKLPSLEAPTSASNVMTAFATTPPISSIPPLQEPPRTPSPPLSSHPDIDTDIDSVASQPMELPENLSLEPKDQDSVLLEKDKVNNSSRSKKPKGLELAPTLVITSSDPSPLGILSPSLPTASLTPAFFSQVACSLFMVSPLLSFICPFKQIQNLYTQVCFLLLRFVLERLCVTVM
Particulars: protein: recombinant; tags: N-terminal GST; dsDNA, one strand shown. An outline of the steps: as §1

For test [7], the target named is T4, ETV2 (Homo sapiens, UniProt O00321 1-342).
T4 sequence: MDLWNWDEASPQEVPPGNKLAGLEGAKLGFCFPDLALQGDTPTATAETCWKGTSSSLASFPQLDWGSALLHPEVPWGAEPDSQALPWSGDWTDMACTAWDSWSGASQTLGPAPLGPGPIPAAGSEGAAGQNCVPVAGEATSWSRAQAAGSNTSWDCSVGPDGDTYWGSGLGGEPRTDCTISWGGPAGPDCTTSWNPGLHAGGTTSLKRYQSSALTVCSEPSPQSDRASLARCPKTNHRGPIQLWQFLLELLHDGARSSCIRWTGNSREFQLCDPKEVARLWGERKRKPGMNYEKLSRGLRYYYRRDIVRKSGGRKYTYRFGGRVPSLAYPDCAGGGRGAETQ
The following applies: protein: recombinant; tags: N-terminal GST; dsDNA, one strand shown. Put shortly:
as §1

Test [8] deals with T5, ELF3 (Homo sapiens, UniProt P78545 1-371).
T5 sequence: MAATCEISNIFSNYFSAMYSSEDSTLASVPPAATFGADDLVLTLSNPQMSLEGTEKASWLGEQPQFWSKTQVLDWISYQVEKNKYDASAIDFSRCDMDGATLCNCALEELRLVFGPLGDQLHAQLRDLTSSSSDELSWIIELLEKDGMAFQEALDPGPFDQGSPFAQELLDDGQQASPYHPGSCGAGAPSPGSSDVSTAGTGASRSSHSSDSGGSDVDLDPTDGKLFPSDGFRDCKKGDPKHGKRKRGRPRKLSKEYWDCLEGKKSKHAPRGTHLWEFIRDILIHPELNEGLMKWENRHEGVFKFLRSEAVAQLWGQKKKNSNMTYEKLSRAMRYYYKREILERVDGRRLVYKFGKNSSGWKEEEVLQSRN
The following applies: protein: recombinant; tags: N-terminal GST; dsDNA, one strand shown. Put shortly:
as §1

Test [9] has as its target CRX (Homo sapiens, UniProt O43186 1-299). Particulars: protein: recombinant; tags: N-terminal GST; dsDNA, one strand shown. An outline of the steps: as §1
Test [10] concerns the target ETV1 (Homo sapiens, UniProt P50549 1-477). The following applies: protein: recombinant; tags: N-terminal GST; dsDNA, one strand shown. Put shortly:
as §1

Test [11] addresses T6, ERF (Homo sapiens, UniProt P50548 1-548).
T6 sequence: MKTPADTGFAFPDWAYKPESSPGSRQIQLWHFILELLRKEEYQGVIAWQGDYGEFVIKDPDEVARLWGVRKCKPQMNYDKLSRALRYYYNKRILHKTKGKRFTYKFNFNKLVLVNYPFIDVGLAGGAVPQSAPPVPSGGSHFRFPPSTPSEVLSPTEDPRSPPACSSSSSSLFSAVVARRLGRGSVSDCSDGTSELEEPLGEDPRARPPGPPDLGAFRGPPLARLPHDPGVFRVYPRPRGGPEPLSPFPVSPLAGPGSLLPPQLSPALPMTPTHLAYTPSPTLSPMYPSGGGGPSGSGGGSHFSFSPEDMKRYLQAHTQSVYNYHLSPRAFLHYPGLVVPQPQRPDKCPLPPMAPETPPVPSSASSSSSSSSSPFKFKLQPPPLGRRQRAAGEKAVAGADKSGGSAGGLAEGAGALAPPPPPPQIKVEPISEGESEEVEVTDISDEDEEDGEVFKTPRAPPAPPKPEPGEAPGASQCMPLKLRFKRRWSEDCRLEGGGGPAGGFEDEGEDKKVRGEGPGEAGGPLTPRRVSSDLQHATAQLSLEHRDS
The following applies: protein: recombinant; tags: N-terminal GST; dsDNA, one strand shown. Put shortly: as §1

Test [12] has as its target T7, ETV3L (Homo sapiens, UniProt Q6ZN32 1-361).
T7 sequence: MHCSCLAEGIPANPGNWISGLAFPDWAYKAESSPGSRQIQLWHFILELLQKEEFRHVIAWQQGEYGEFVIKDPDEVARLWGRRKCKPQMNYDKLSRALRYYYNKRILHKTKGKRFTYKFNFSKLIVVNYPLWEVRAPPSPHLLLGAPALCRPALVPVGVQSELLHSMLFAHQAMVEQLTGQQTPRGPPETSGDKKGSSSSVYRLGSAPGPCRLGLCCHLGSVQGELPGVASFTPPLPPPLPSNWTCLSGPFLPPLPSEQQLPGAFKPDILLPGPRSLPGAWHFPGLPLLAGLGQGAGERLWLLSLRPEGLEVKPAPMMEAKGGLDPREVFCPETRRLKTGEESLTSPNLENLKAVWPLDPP
Particulars: protein: recombinant; tags: N-terminal GST; dsDNA, one strand shown. Put shortly:
as §1

Test [13] deals with T8, ETS2 (Homo sapiens, UniProt P15036 1-469).
T8 sequence: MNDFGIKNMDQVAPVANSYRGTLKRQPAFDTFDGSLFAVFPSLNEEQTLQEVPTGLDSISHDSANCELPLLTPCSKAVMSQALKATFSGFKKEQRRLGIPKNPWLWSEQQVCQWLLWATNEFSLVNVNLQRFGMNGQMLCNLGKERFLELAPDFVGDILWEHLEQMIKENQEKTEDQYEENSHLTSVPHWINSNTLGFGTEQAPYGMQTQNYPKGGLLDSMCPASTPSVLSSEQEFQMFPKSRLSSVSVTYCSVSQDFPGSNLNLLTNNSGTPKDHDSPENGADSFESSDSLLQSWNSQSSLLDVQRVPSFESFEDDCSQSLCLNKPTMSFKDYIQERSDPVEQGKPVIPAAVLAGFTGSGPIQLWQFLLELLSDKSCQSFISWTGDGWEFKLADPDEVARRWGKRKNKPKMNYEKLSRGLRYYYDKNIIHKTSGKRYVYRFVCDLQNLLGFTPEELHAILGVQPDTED
The following applies: protein: recombinant; tags: N-terminal GST; dsDNA, one strand shown. An outline of the steps:
as §1

For test [14], the target named is T9, SPDEF (Homo sapiens, UniProt O95238 1-335).
T9 sequence: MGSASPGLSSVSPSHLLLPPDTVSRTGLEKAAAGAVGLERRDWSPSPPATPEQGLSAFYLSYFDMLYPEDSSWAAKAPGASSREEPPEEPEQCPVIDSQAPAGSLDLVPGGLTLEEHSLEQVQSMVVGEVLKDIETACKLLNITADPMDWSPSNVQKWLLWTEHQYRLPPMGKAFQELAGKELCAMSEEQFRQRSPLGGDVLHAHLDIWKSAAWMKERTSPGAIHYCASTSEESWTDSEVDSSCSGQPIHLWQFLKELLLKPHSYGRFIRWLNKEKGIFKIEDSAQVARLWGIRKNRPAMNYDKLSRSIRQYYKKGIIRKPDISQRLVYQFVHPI
Particulars: protein: recombinant; tags: N-terminal GST; dsDNA, one strand shown. An outline of the steps: as §1

Test [15] addresses T10, ETV7 (Homo sapiens, UniProt Q9Y603 1-341).
T10 sequence: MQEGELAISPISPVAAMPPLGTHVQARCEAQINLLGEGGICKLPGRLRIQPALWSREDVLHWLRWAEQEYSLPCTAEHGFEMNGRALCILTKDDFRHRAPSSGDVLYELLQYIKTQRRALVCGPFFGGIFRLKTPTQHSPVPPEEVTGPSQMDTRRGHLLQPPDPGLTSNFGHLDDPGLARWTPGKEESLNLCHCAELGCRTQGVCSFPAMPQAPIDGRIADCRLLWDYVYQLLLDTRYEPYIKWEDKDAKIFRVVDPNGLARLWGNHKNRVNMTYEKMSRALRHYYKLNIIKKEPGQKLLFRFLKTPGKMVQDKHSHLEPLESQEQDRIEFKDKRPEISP
The following applies: protein: recombinant; tags: N-terminal GST; dsDNA, one strand shown. An outline of the steps:
as §1

Test [16] addresses T11, ELF5 (Homo sapiens, UniProt Q9UKW6-2 1-255).
T11 sequence: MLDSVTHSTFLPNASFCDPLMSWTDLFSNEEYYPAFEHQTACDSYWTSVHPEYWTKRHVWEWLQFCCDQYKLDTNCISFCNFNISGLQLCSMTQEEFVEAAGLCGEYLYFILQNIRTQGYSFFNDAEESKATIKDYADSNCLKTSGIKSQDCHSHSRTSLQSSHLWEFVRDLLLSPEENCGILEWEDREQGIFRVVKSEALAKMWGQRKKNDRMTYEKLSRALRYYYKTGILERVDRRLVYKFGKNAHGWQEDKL
Particulars: protein: recombinant; tags: N-terminal GST; dsDNA, one strand shown. An outline of the steps: as §1

Test [17] concerns the target T12, ETV3 (Homo sapiens, UniProt P41162-2 1-143).
T12 sequence: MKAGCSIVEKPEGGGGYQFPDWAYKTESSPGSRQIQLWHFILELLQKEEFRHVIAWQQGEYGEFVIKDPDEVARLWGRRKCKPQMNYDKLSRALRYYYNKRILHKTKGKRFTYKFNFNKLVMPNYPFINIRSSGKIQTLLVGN
Particulars: protein: recombinant; tags: N-terminal GST; dsDNA, one strand shown. An outline of the steps:
as §1

The target in test [18] is ETV6 (Homo sapiens, UniProt P41212 1-452). Particulars: protein: recombinant; tags: N-terminal GST; dsDNA, one strand shown. Put shortly:
as §1

Sequence of CRX (O43186 whole entry): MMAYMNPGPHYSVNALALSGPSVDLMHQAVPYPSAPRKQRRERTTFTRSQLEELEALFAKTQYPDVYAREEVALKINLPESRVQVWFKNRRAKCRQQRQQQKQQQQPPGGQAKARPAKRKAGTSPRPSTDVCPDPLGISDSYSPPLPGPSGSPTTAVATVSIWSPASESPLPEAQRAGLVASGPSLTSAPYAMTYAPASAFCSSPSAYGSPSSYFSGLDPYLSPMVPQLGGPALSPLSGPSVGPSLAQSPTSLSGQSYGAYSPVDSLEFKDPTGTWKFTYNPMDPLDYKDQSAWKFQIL
Sequence of ETV1 (P50549 whole entry): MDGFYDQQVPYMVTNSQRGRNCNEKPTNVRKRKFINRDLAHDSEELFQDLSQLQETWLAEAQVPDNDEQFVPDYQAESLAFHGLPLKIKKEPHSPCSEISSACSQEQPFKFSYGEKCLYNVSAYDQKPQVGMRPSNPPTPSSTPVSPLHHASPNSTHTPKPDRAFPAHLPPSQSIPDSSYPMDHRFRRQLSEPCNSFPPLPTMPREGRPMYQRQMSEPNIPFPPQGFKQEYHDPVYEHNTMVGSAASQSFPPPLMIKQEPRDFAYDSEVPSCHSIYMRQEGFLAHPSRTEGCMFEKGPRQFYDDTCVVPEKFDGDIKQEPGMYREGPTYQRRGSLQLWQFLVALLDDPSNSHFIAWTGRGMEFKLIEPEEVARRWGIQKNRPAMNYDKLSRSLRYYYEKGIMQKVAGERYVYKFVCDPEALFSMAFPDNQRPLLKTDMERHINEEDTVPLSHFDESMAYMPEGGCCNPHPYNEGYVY
Sequence of ELF4 (Q99607 whole entry): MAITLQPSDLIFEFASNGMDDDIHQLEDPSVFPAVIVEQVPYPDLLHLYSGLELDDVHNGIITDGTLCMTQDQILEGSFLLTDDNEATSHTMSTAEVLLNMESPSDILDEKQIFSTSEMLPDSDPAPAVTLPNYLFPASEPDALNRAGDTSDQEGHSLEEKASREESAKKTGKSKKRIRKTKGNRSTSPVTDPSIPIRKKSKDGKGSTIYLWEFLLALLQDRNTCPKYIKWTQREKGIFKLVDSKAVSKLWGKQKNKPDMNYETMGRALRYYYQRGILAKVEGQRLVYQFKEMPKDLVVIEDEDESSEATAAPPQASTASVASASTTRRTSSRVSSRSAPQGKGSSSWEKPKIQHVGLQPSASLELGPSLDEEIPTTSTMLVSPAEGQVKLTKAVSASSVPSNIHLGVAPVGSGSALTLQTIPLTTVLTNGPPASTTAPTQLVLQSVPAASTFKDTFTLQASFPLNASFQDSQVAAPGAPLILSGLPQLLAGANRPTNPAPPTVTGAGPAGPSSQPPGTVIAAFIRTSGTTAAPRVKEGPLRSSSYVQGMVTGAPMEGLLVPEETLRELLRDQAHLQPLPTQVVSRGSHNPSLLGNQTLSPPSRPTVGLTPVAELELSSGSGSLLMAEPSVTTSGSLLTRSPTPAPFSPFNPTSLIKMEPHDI
Sequence of ETV6 (P41212 whole entry): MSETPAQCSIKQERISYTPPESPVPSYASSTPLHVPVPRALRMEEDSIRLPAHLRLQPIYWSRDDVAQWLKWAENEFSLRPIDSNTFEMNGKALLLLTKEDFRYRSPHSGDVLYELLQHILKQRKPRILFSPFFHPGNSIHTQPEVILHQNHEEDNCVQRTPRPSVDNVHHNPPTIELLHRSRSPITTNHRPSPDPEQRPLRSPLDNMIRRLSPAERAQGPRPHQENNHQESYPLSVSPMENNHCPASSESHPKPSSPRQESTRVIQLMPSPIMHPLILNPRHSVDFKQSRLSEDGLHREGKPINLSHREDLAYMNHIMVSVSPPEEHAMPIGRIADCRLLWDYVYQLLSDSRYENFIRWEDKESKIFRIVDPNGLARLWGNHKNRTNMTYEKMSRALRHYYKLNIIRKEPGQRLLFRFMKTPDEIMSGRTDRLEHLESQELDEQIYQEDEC
Sequence of HSF1 (Q00613 whole entry): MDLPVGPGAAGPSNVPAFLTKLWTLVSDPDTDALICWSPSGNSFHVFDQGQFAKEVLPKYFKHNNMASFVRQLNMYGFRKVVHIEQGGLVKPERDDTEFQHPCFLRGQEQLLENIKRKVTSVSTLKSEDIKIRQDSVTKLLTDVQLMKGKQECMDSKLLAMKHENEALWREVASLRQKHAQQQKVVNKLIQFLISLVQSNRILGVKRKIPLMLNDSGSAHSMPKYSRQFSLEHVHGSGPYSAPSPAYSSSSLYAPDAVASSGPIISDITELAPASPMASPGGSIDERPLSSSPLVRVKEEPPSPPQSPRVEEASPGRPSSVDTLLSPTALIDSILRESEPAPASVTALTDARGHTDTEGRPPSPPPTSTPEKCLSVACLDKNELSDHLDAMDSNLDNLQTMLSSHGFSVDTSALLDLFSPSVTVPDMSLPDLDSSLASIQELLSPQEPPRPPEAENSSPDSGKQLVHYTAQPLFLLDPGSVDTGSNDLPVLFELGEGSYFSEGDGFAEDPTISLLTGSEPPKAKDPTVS
Sequence of ETV5 (P41161 whole entry): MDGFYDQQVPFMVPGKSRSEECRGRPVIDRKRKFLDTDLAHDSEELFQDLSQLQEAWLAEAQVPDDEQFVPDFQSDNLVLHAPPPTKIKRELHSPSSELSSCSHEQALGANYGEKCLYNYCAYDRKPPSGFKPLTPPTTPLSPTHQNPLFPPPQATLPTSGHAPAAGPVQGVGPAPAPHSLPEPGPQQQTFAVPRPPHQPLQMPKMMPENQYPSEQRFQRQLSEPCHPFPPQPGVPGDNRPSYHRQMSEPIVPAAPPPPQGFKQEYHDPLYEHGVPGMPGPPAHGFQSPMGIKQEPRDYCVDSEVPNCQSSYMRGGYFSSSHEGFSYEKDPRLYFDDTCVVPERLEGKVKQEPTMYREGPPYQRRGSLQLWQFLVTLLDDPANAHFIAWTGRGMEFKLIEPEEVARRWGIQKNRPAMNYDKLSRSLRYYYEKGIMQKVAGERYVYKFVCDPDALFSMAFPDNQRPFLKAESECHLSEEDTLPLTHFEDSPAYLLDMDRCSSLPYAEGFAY

For TGGCTT, the binding signal is 1.34 fold enrichment (6-mer frequency, TF over GST control) in test [1]; 1.19 fold enrichment (6-mer frequency, TF over GST control) in [2]; 1.38 fold enrichment (6-mer frequency, TF over GST control) in test [3]; 1.34 fold enrichment (6-mer frequency, TF over GST control) in test [4]; 1.28 fold enrichment (6-mer frequency, TF over GST control) in test [5]; 1.23 fold enrichment (6-mer frequency, TF over GST control) in [6]. Besides, the binding signal in [7] is 1.3 fold enrichment (6-mer frequency, TF over GST control); in test [8] it was 1.32 fold enrichment (6-mer frequency, TF over GST control); in [9] it was 1.75 fold enrichment (6-mer frequency, TF over GST control); in [10] it was 1.1 fold enrichment (6-mer frequency, TF over GST control); in test [11], 1.27 fold enrichment (6-mer frequency, TF over GST control); in test [12], 1.17 fold enrichment (6-mer frequency, TF over GST control). Also, the binding signal in test [13] was 1.26 fold enrichment (6-mer frequency, TF over GST control); in test [14], 1.11 fold enrichment (6-mer frequency, TF over GST control); in test [15] it was 1.31 fold enrichment (6-mer frequency, TF over GST control); in test [16], 1.18 fold enrichment (6-mer frequency, TF over GST control); in test [17], 1.18 fold enrichment (6-mer frequency, TF over GST control); in test [18], 1.29 fold enrichment (6-mer frequency, TF over GST control).
